# Source: PubChem BioAssay
# Autofluor 339 – intrinsic fluorescence of library compounds, ex339/em460 – biochemical, MLSMR library, data from DPM-DC assay, artefact control, profiling panel | compound autofluorescence, ex339/em460 nm, NADH buffer; stronger effect = higher value; 1 = no-compound wells, NADH background | fluorescence fold increase at 10 µM | actives 5.5% (n = 65,000);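 active = at 10 µM, mean starting fluorescence two-fold or more over control wells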;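 also: signal is the first read of a kinetic run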
# Abs 340nm – compound absorbs light at 340 nm. fold change at 10 µM. compound absorbance at 340 nm, fold over control. 65,000 tested, under 10 active;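 active = at 10 µM dose, initial 340 nm absorbance at least 2 fold that of control wells; inactive = change under 2 fold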;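 also: initial absorbance extrapolated from kinetic A340 decline of NADH oxidation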
# NADH coupling – inhibitors of enzymes used to reach an NAD/NADH endpoint; AID 774; coupled PK/LDH NADH assays, four targets; IC50, µM (titrated, usually from 10 µM); actives 0.02% (n = 65,000);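 active = single-dose screening hits from any of four coupled enzyme assays that gave an IC50 when retested across doses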;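 also: the DPM-DC format reads NADH fluorescence rather than 340 nm absorbance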
# DPM-DC inhibit – inhibitors of Streptococcus pneumoniae diphosphomevalonate decarboxylase; actives 0.49% (n = 65,000); purified DPM-DC, PK/LDH coupled NADH fluorescence; calls only at 10 µM; AID 556;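 active = the 320 compounds with the highest percent inhibition in the single-dose primary screen, excluding strongly autofluorescent ones, cut at about 32% in these data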;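 also: kinetic rate of NADH fluorescence loss reporting ADP formed by the decarboxylase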
# PMK inhibit – blocks S. pneumoniae phosphomevalonate kinase; purified PMK, PK/LDH-coupled NADH absorbance 340 nm; inhibition, % at 10 µM; actives 0.49% (n = 65,000);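 active = top-ranked compounds by inhibition in the single 10 µM screen, taking a fixed number of the strongest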
# MK inhibit – S. pneumoniae mevalonate kinase inhibition | purified MK, PK/LDH-coupled NADH absorbance 340 nm | inhibition, % at 10 µM | actives 0.48% (n = 65,000) | AID 555;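 active = ranked among the strongest by inhibition in the single 10 µM screen, a fixed top-ranked set picked for dose follow-up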
# A number is an active result; - = inactive; . = no result given; + = active, no number. An excerpt weighted towards active compounds, which were near 6.5% of everything screened.
SMILES,Autofluor 339,Abs 340nm,NADH coupling,DPM-DC inhibit,PMK inhibit,MK inhibit
COC(=O)c1ccc(C2C(C#N)=C(C)NC3=C2C(=O)CC(C)(C)C3)cc1 (stereo not given),4.7,-,-,.,-,-
CCCc1cc(=O)oc2cc(Oc3ncccn3)ccc12,3.4,-,-,-,-,-
CCOc1ccc(-n2c(=S)sc3c(=O)[nH]c(SCC(=O)NCc4ccco4)nc32)cc1,-,-,-,-,-,-
N#Cc1c(NCCO)nc(NCc2ccccc2)c2c1CCN(Cc1ccccc1)C2,2.2,-,-,+,-,-
COc1ccc(-c2oc3ncn4nc(COc5ccccc5)nc4c3c2-c2ccc(OC)cc2)cc1,2.4,-,-,.,-,-
CCN1CCN(Cc2c(O)c(Cl)cc3c(C)cc(=O)oc23)CC1,2.2,-,-,.,-,-
Cc1cc(C)n(C(=O)c2ccc(S(=O)(=O)NCC3CCCO3)cc2)n1 (stereo not given),-,-,-,-,-,-
CCOC(=O)CSc1nc2ccsc2c(=O)n1C1CCN(C(=O)OCC)CC1,-,-,-,-,-,-
Cc1c(NC(=O)CSc2ccccc2C(=O)Nc2cccnc2)c(=O)n(-c2ccccc2)n1C,-,-,-,-,-,-
COc1ccc(CNc2oc(-c3ccccc3)nc2C#N)cc1,-,-,-,.,-,-
CCc1cc(-c2n[nH]c(C)c2-c2nc3ccccc3n2C)c(O)c(CN2CCN(C)CC2)c1O,-,-,-,-,-,-
CCOC(=O)C(C)Oc1cccc2c(=O)n(CC(=O)N3CCN(C(=O)OCC)CC3)ccc12 (stereo not given),-,-,-,-,-,-
CCc1cc2c(=O)c(-c3nc4ccccc4n3C)c(C(C)C)oc2c(CN2CCN(C)CC2)c1O,2.2,-,-,.,-,-
COc1ccc(N2CCCn3c2nc2c3c(=O)n(CCc3ccccc3)c(=O)n2C)cc1,-,-,-,-,-,-
O=C(c1ccccc1OCc1ccccc1Br)N1CCN(c2ncccn2)CC1,-,-,-,-,-,-
CCCN(S(=O)(=O)c1ccc(OCC)cc1)S(=O)(=O)c1cccs1,-,-,-,-,-,-
CCOC(=O)Cc1csc(NC(=O)CSc2ncnc3c2cnn3-c2ccc(OC)cc2)n1,2.5,-,-,-,-,-
COc1ccc(S(=O)(=O)c2ccc(OC)c(OC)c2)cc1OC,-,-,-,-,-,-
CC(C)n1nnnc1SCC(=O)Nc1ccccc1N1CCOCC1,-,-,-,-,+,-
CCN(CCCNC(=O)C1CCCN(S(=O)(=O)c2cnc[nH]2)C1)c1ccccc1 (stereo not given),-,-,-,-,-,-
Cn1c(=O)c2c3c(sc2n2c(SCc4ccc5c(c4)OCO5)nnc12)COC(C)(C)C3,-,-,-,-,-,-
CN(CC(=O)N1CCc2ccccc21)S(=O)(=O)c1cccc2cccnc12,-,-,-,-,-,-
CNC(=O)c1cc2c(=O)n3cc(C)ccc3nc2n(Cc2ccco2)c1=N,2.04,-,-,-,-,-
COc1cc(-c2nnc(-c3ccc(S(=O)(=O)c4ccccc4)cc3)o2)cc(OC)c1OC,3.7,-,-,.,-,-
COc1ccc(NC(=O)c2oc3ccccc3c2C)c(OC)c1,-,-,-,-,-,-
SMILES,Autofluor 339,Abs 340nm,NADH coupling,DPM-DC inhibit,PMK inhibit,MK inhibit
Cc1cc(N2CCCC2)n2nc(C)nc2n1,-,-,-,-,-,-
O=C(Nc1ccc(Oc2ccccc2)cc1)c1cnc2n(c1=O)CCS2,-,-,-,-,-,-
CCN(CC)C(=O)NC1CC2CCCC(C1)N2Cc1ccccc1 (stereo not given),-,-,-,-,27,-
CC1(C)CC(=O)C(C(C2=C(O)CC(C)(C)CC2=O)c2cccnc2)C(=O)C1 (stereo not given),-,-,-,-,-,-
COc1ccc(CCn2c(N)c(C(=O)NCc3ccco3)c3nc4ccccc4nc32)cc1OC,3.6,-,-,.,-,-
Cc1cc(C)n(-c2ncnc3sc4c(c23)CCCC4)n1,2.3,-,-,-,-,-
COc1ccc(C2(O)CC3CCC(C2)N3c2nc(C)cc(C)c2C#N)cc1 (stereo not given),2.8,-,-,-,-,-
CCOc1ccc(-c2cc3nc(C4CCN(C(=O)OC(C)(C)C)CC4)c(C(=O)O)cn3n2)cc1,4.4,-,-,.,-,-
CCOC(=O)C1=C(C)NC(=O)NC1/C(C)=C/c1ccccc1 (stereo not given),-,-,-,-,38,-
C=C(C)COc1ccc2c(C)c(C)c(=O)oc2c1OCC(=C)C,2.1,-,-,.,-,-
CCOC(=O)N1CCC(n2c(SCC(=O)Nc3nccs3)nc3ccsc3c2=O)CC1,-,-,-,-,-,-
Cc1ccc2nc(-c3cccnc3)oc2c1,2.7,-,-,-,-,-
O=c1[nH]c2cc3c(cc2cc1CN(Cc1nnnn1CC1CCCO1)C1CCCC1)OCO3 (stereo not given),2.48,-,-,-,-,-
O=C(CSc1nnc(COc2ccccc2)n1-c1ccccc1)c1cccs1,-,-,-,-,25.0,-
O=C1CCCC2=C1C(c1ccncc1)c1c(nc(SCc3ccccc3Cl)[nH]c1=O)N2 (stereo not given),2.1,-,-,-,-,-
COc1ccc(C(=O)Nc2ccncc2)cc1OC,-,-,-,-,40.0,-
NC(=O)c1ccccc1NC(=O)CS(=O)(=O)Cc1ccccc1,-,-,-,-,-,-
CCOC(=O)C1=C(C)Nc2nc(SC)nn2C1c1ccc(C(=O)OC)cc1 (stereo not given),-,-,-,-,-,-
CCCC(=O)Nc1ccc2oc(-c3ccncc3)nc2c1,3.6,-,-,.,-,-
CCC(C)(C)NC(=O)C(OC(=O)c1ccco1)c1ccccc1OC (stereo not given),-,-,-,-,-,-
CCc1nnc(NC(=O)C2CCCN2S(=O)(=O)c2ccc(F)cc2)s1 (stereo not given),-,-,-,-,-,-
COc1ccc(C2C(C#N)=C(SC)NC3=C2C(=O)CC(C)(C)C3)cc1 (stereo not given),-,-,-,-,-,-
COC(=O)CC1Oc2ccccc2N(Cc2ccccc2)C1=O (stereo not given),-,-,-,-,-,-
CCOc1ccccc1CN(Cc1ccco1)S(=O)(=O)c1ccc(-n2cnnn2)c(OC)c1,-,-,-,-,-,-
CCCCn1c(=NC(C)=O)c(C#N)cc2c(=O)n3cccc(C)c3nc21,3.9,-,-,.,-,-
N=c1c(S(=O)(=O)c2ccccc2)cc2c(=O)n3ccccc3nc2n1CCN1CCOCC1,3.7,-,-,.,-,-
CCOC(=O)c1cc(C(=O)OCC)c2cc(Br)ccc2n1,-,-,-,-,-,-
COc1ccc2[nH]c3c(N4CCN(Cc5ccc6c(c5)OCO6)CC4)ncnc3c2c1,2.3,-,-,.,-,-
COc1cccc(-n2c(C)c(C(C)=O)c(C(C)=O)c2C)c1,-,-,-,-,-,-
CCOc1cc(-c2nnc(-c3ccco3)o2)cc(OCC)c1OCC,2,-,-,-,-,-
